Assay [1] in a line: inhibitors of TNFa-induced NFkB p65 translocation, primary screen, imaging, HUVEC, MLSMR starter and 10KST1 sets (AID 438;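 active = inhibition above 20% together with a positive visual image hit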;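 note: compound added about 3h40 before a 20 min TNFalpha stimulation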;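 for inhibition: signal is the nuclear over cytoplasmic p65 intensity ratio per well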). As to conditions: HUVEC TNFa-induced p65 nuclear translocation; cell count: measured here: nuclei count (cytotoxicity indicator), at 2.08 µM; inhibition: at 2 µM, stronger effect = higher value, 0% TNFa-plus-vehicle, 100% no-TNFa wells.
Assay [2] is described as follows: reduction of polyQ htt aggregates in cells – imaging, exon1htt(103Q)mCFP cells, high-content imaging, primary screen (AID 483;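 active = visual image review flags a hit and inhibition of aggregation exceeds 20%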;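 note: compound exposure lasted 3 days before fixation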;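 for nuclei count: percent of the per-plate median nuclei count of sample wells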). To be noted: exon1htt(103Q)mCFP cell line, aggregate imaging, at 2 µM; inhibition of aggregation: stronger effect = higher value; nuclei count: measured here: cell count, toxicity.
Assay [3] in a line: endothelial E-selectin expression blockers – imaging, HUVEC, immunofluorescence, MLSMR starter and 10KST1 sets, primary screen (AID 487;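 active = visually confirmed hit in the image check and inhibition above 20%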;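 for inhibition: signal is fraction of cell area covered by stained E-selectin grains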;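 for nuclei count: 100% = median nuclei count of all wells on the same plate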). To be noted: HUVEC TNFalpha-induced E-selectin immunofluorescence imaging, at 2 µM; inhibition: stronger effect = higher value; nuclei count: measured here: cell number, toxicity.
In assay [4] the target is Voltage-gated potassium channel subunit beta-2 (Rattus norvegicus) (UniProt P62483). As to the kind of experiment: inhibitors of rat Kvbeta2 reductase activity – biochemical, NADPH fluorescence, primary screen (AID 622;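 active = fluorescence slope higher than the sample average by over 3 SD, cut at about -0.22 in these data, passing the limit was not always enough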;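 note: slope of raw intensity against log time taken from 70 to 1610 s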). To be noted: recombinant KvBeta, 4-cyanobenzaldehyde reduction, at 10 µM, stronger effect = higher value.
Assay [5] has the same target. As to the kind of experiment: enhancers of rat Kvbeta2 NADPH turnover – biochemical, NADPH fluorescence, primary screen (AID 623;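 active = NADPH fluorescence slope more negative than the mean of all samples by about 3 SD, 99.7% confidence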;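 note: fluorescence intensity change per second fitted from 20 to 320 s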). To be noted: Recombinant KvBeta, NADPH fluorescence decrease slope, 10 min; at 10 µM; stronger effect = lower value.
The target of assay [6] is Alpha-2C adrenergic receptor (Homo sapiens) (UniProt P18825). Kind of assay: compounds altering alpha2C-coupled GIRK flux – cell-based, HEK293 alpha2C/GIRK1/2, thallium flux, primary screen (AID 624;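 active = fluorescence slope after compound addition differing from the mean of all screened samples at 99.7% confidence, in either direction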;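 note: slope of fluorescence ratio to pre-addition baseline per second over 15 to 24 s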). To be noted: thallium flux BTC fluorescence, at 10 µM, actives lie on both sides.
Assay [7] is described as follows: blockers of RIG-like receptor reporter activation – cell-based, Sendai virus stimulus, luciferase, 10K MLSCN set, TLR/RLR signaling modifier project, primary screen (AID 602276).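 Note: firefly luciferase from ISG56 promoter only with Renilla not read in this screen; 0% = Sendai virus plus DMSO and 100% = medium plus DMSO without virus.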 To be noted: HEK293 RL24 IRF3 luciferase reporter, at 10 µM, stronger effect = higher value. For orientation: In a reporter assay the amount or activity of a reporter protein is the signal.
Assay [8] is described as follows: TLR3 IRF3 reporter activation blockers – cell-based, poly I:C stimulus, luciferase, 10K MLSCN set, primary screen (AID 602277;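 active = inhibition of the reporter signal at or above 50%; inactive = inhibition below 50%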). As to conditions: HEK293-TLR3 RL24 IRF3 luciferase reporter, at 10 µM, stronger effect = higher value.

Results on 8 compounds are retold here after PubChem BioAssay.

Calls of active or inactive are those of the source.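 Rule for the calls, unless noted: active = inhibition at or above 50% at 10 µM; inactive = inhibition below 50%.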

The term inhibition denotes the relative decrease from the control value, in per cent.

Chain of Alpha-2C adrenergic receptor (Homo sapiens) (P18825 whole entry, looked up): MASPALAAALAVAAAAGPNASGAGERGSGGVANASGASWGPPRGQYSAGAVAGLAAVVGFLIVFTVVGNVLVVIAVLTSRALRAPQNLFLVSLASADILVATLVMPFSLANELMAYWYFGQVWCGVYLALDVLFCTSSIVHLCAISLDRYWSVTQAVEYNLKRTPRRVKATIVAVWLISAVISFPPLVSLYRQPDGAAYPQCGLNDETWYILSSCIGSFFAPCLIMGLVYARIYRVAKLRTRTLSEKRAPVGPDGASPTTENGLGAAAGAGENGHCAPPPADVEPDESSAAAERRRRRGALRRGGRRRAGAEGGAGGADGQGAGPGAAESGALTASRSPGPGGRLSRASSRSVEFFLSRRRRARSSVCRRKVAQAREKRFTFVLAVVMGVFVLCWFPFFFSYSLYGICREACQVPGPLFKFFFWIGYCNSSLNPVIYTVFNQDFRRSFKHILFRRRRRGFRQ
Chain of Voltage-gated potassium channel subunit beta-2 (Rattus norvegicus) (P62483 whole entry, looked up): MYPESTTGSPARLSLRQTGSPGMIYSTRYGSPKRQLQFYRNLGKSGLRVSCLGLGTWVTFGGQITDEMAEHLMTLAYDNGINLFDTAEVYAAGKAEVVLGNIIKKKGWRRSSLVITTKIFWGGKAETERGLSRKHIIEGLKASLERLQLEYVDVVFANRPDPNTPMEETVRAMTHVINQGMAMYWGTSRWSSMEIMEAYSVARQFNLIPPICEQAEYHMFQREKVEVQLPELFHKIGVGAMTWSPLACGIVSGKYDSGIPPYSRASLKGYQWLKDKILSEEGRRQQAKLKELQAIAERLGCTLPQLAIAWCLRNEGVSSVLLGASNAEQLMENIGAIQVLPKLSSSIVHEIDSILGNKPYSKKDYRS

As to `OC(CN1CCN(c2ccccn2)CC1)Cn1c2ccccc2c2ccccc21` (stereo not drawn), the cell count in assay [1] was found to be 386. For the same compound, the inhibition was 5.1% (inactive) in assay [1], -14.4% (inactive) in assay [3], 1.54% (inactive) in assay [7] and 21.8% (inactive) in assay [8]. The inhibition of aggregation in assay [2] is 7.2% (inactive). Besides, the nuclei count in assay [2] was 104%; in assay [3], 107%. Further, the fluorescence slope in assay [4] is -0.472 (inactive). Besides, the NADPH fluorescence slope in assay [5] was 5.1e-05 (inactive). In addition, the slope in assay [6] is 0.00493 (inactive).

Consider `O=C(CN1CCC(O)(c2ccc3c(c2)OCO3)CC1)OC1CCCCC1`, for which the cell count in assay [1] was 459. In addition, the inhibition in assay [1] is -3.6% (inactive); in assay [3] it was -55.1% (inactive); in assay [7], 8.26% (inactive); in assay [8] it was 15.6% (inactive). The inhibition of aggregation in assay [2] was 28.4% (inactive). The nuclei count in assay [2] is 67.8%; in assay [3], 99.5%. The fluorescence slope in assay [4] was -0.313 (inactive). Further, the NADPH fluorescence slope in assay [5] is -4.7e-05 (inactive). Also, in assay [6], the slope was 0.00487 (inactive).

Turning to `c1ccc(Nc2ccccc2Nc2ccccn2)nc1`, the cell count in assay [1] was 306. The inhibition in assay [1] was 4.4% (inactive); in assay [3], 8.5% (inactive); in assay [7], 13% (inactive); in assay [8], 25% (inactive). Also, in assay [2], the inhibition of aggregation was 21.6% (inactive). The figures for the nuclei count in assay [2] and in assay [3] were 88.1% and 90.5%, respectively. Moreover, the fluorescence slope in assay [4] is -0.379 (inactive). Besides, the NADPH fluorescence slope in assay [5] is -5.3e-06 (inactive). In addition, the slope in assay [6] was 0.00758 (inactive).

Turning to `Cc1cc(Nc2ccc(N3CCC(C)CC3)cc2)n2ncnc2n1`, in assay [1], the cell count turned out to be 426. For the same compound, the inhibition in assay [1] is -2.4% (inactive); in assay [3], -18.3% (inactive); in assay [7], -6.44% (inactive); in assay [8], -3.16% (inactive). For the same compound, the inhibition of aggregation in assay [2] was 6% (inactive). The values for the nuclei count in assay [2] and in assay [3] were 103% and 115%, respectively. In addition, the fluorescence slope in assay [4] was -0.602 (inactive). In addition, in assay [5], the NADPH fluorescence slope is 7e-05 (inactive). In assay [6], the slope was 0.00396 (inactive).

Take `OCCn1c(-c2ccc3c(c2)OCO3)csc1=Nc1ccccc1`: the cell count in assay [1] turned out to be 565. Also, the inhibition in assay [1] is 0.2% (inactive); in assay [3], -41.5% (inactive); in assay [7], -34% (inactive); in assay [8], -121% (inactive). For the same compound, the inhibition of aggregation in assay [2] was -0.6% (inactive). In addition, the values for the nuclei count in assay [2] and in assay [3] were 66.3% and 112%, respectively. Further, the fluorescence slope in assay [4] was -0.59 (inactive). Besides, the NADPH fluorescence slope in assay [5] is -2.7e-05 (inactive). Also, the slope in assay [6] is 0.00284 (inactive).

Turning to `CCCCOc1ccc(C(=O)N2CCC(C)CC2)cc1`, the cell count in assay [1] amounted to 323. The inhibition is 7.9% (inactive) in assay [1], -13.8% (inactive) in assay [3], -4.61% (inactive) in assay [7] and -21% (inactive) in assay [8]. Also, the inhibition of aggregation in assay [2] is -8.4% (inactive). The nuclei count in assay [2] stood at 99.9%; in assay [3], 87%. Moreover, the fluorescence slope in assay [4] is -0.434 (inactive). Further, in assay [5], the NADPH fluorescence slope is -5.1e-05 (inactive). Also, the slope in assay [6] was 0.00442 (inactive).

As for `COCCCNC(=O)CSc1ccc(Cl)cc1`, the cell count in assay [1] was 378. Moreover, the inhibition is -1.8% (inactive) in assay [1], 10.2% (inactive) in assay [3], 1.1% (inactive) in assay [7] and 10.8% (inactive) in assay [8]. In assay [2], the inhibition of aggregation was -3.3% (inactive). The nuclei count in assay [2] is 93.9%; in assay [3], 80%. For the same compound, in assay [4], the fluorescence slope was -0.377 (inactive). Also, the NADPH fluorescence slope in assay [5] was -5e-05 (inactive). For the same compound, in assay [6], the slope was 0.00511 (inactive).

On to `Cc1noc(C)c1CSc1nc2cc(S(=O)(=O)N3CCOCC3)ccc2o1`, for which the cell count in assay [1] was determined as 515. Also, the inhibition is -12.1% (inactive) in assay [1], -52% (inactive) in assay [3], 16.1% (inactive) in assay [7] and 19.5% (inactive) in assay [8]. In assay [2], the inhibition of aggregation is -33.5% (inactive). Besides, the nuclei count in assay [2] is 135%; in assay [3], 118%. The fluorescence slope in assay [4] is -0.478 (inactive). Further, in assay [5], the NADPH fluorescence slope was -0.000262 (inactive). The slope in assay [6] was 0.00432 (inactive).
